The list is not random: actives were taken first. Their share in the collection is about 2.5%.
ASK1 inh = human ASK1 kinase inhibition, primary screen. Q99683. AlphaScreen MKK6 phosphorylation by ASK1, luminescence. inhibition, % at 7.44 µM. 22,000 compounds, 0.99% hits; in the data active = inhibition above about 35%;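 note: 0% = median of compound wells and 100% = no enzyme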
ULK1 inh = inhibitors of human ULK1 kinase | 30,000 compounds, 1.9% hits | O75385 | inhibition, % at 5.96 µM | AlphaScreen Atg13 phosphorylation by ULK1, luminescence; in the data active = inhibition above about 43%;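 note: 0% = median of compound wells and 100% = no enzyme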
Target sequence (O75385 whole entry, looked up): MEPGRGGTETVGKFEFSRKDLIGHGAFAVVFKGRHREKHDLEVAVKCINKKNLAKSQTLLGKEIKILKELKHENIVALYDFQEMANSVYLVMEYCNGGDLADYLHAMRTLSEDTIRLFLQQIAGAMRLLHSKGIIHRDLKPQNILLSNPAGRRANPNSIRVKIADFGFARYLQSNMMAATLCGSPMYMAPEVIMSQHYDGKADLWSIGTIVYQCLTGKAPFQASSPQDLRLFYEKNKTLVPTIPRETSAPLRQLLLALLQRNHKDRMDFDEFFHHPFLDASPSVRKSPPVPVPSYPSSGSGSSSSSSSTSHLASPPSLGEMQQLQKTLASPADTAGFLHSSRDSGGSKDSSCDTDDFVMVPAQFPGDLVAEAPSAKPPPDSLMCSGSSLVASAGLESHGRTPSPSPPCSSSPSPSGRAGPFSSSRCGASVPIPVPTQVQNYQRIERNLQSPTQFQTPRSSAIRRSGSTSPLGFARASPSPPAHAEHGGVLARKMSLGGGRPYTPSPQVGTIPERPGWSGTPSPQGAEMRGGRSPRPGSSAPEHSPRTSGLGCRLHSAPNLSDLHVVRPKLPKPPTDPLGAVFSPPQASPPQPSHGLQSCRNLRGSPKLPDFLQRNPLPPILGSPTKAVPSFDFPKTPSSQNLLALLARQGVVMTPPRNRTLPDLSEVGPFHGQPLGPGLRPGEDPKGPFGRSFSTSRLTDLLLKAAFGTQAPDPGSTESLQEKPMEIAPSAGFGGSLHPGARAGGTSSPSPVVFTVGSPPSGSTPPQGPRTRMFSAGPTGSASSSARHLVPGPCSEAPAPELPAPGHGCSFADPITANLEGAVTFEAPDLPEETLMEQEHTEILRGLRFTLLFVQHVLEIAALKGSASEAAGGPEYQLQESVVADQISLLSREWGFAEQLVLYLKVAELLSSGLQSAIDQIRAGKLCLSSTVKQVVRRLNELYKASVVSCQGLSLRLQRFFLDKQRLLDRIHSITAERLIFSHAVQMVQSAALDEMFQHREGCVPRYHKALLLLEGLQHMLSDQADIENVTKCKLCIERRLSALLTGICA
TruHits interf = counter-screen for ASK1 inhibitors: AlphaScreen optical interference; shares compounds with ASK1 inh; AlphaScreen TruHits beads, signal interference counterscreen; IC50, µM; 220 compounds, 20% hits;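 active = IC50 of 10 µM or lower in the counterscreen; inactive = IC50 above 10 µM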;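 note: loss of AlphaScreen light from TruHits beads alone with no ASK1 enzyme present; potency of signal reduction so a low IC50 flags an assay artifact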
The depositor's hits bear a star; i = inactive; · = no result shown; ! = not active in a repeat.

SMILES | ASK1 inh | ULK1 inh | TruHits interf
Cc1ncn(-c2ccc(Nc3ncc4cccc(-c5cccnc5)c4n3)cc2)n1 | 9.2 | 10.0 | ·
Cc1nc(C)n(-c2ccc(Nc3nccc(-c4cccc(-n5cncn5)c4)n3)cc2)n1 | 48.1* | 12.0 | >19.2
COc1ccc(CCNc2nc(Nc3nc4ccccc4n3C)nc3c2ncn3C2CCCCC2)cc1 | 19.4 | 13.5 | ·
CCNc1nc(Nc2cc(OC)c(OC)c(OC)c2)c2ncn(C(C)C)c2n1 | 8.2 | -20.8 | ·
COc1cc2nc(Nc3cccc(N(C)C)c3)nc(Nc3ccc(N4CCOCC4)cc3)c2cc1OC | 55.7* | -3.9 | 6.42*
FC(F)(F)c1ccc(Cn2cnc3c(Nc4ccccc4)nc(N4CCN(Cc5ccc6c(c5)OCO6)CC4)nc32)cc1 | 29.5 | -17.6 | ·
COc1cc(NC(=O)C2CCN(c3ccc(Nc4nccc5ccccc45)nn3)CC2)cc(OC)c1OC | 14.9 | 26.7 | ·
O=C(NCCOc1ccccc1)c1ccc2nc(Nc3ccccn3)sc2c1 | 2.8 | 4.1 | ·
CN(C)c1cccc(Nc2ccc(-n3cc(CC(=O)Nc4ccc(N5CCOCC5)cc4)c4ccccc43)nn2)c1 | 43.7* | 15.2 | >20.1
O=C(NCCN1CCOCC1)c1cccc(-n2ncc3cc(Nc4ccccc4F)ccc32)c1 | -9.4 | -31.1 | ·
COc1cc2nc(Nc3ccc(N4CCOCC4)cc3)nc(NC3CC3)c2cc1OC | 42.6* | 17.3 | i
Cc1cc(Nc2ccccc2)nc(N2CCN(Cc3ccc4c(c3)OCO4)CC2)n1 | 10.9 | -22.9 | ·
COc1ccc(-c2nc3ncnc(Nc4ccc(NC(C)=O)cc4)c3[nH]2)cn1 | 8.5 | -6.7 | ·
Oc1ccc(CCNc2nc(Nc3nccc4ccccc34)nc3c2ncn3-c2ccsc2)cc1 | -1.9 | 6.9 | ·
CC(C)N(CCNc1cc(Nc2cnccn2)nc(N)n1)C(C)C | -17.0 | 6.2 | ·
Cc1ncn(-c2ccc(Nc3ncc4cccc(-c5cn[nH]c5C)c4n3)cc2)n1 | -21.1 | 54.7* | ·
COc1ccc(-c2nc(Nc3ccc(N4CCOCC4)cc3)c3ncn(C(C)C)c3n2)cn1 | 30.5 | 25.0 | ·
Oc1ccc(CCNc2nc(NC3CCN(Cc4ccccc4)CC3)nc3c2ncn3Cc2ccc(C(F)(F)F)cc2)cc1 | 38.9* | -7.8 | >19.9
CCN(CC)c1nc(NCCc2ccc(OC)cc2)nc(Nc2cccc(N(C)C)c2)n1 | 16.6 | 1.5 | ·
FC(F)(F)c1ccc(Cn2cnc3c(Nc4ccc5c(c4)OCO5)nc(N4CCN(c5ccccn5)CC4)nc32)cc1 | 50.7* | 12.4 | >20
COc1cc2nc(NCCN3CCOCC3)nc(Nc3ccc(N4CCOCC4)cc3)c2cc1OC | 3.9 | 5.5 | ·
CCN(CC)c1nc(NCCc2ccc(OC)cc2)nc(N2CCC(N3CCOCC3)CC2)n1 | 5.2 | -6.2 | ·
CC(C)Oc1ccc2c(c1)CC(c1nc3ccc(-c4ccnc(N)n4)cc3o1)CO2 (stereo unspecified) | 9.5 | -7.2 | ·
COc1ccc(/C(O)=C2\C(=O)C(=O)NC2c2ccc(Br)cc2)cc1 (stereo unspecified) | · | -1.1 | ·
Nc1nc(Nc2ccc(N3CCOCC3)cc2)cc(NC2CCN(Cc3ccccc3)CC2)n1 | 43.0*! | 19.2 | >23.1
SMILES | ASK1 inh | ULK1 inh | TruHits interf
COc1cc2nc(Nc3ccccc3)nc(Nc3ccc(NC(C)=O)cc3)c2cc1OC | 2.6 | -4.7 | ·
NC(=O)c1ccc(-c2nccc(NCCc3ccc(O)cc3)n2)cc1 | -12.9 | -8.2 | ·
COc1ccc(-c2nc3ncnc(Nc4cc(OC)c(OC)c(OC)c4)c3[nH]2)cn1 | 45.4* | 5.9 | >18.1
O=C(NCc1cccc(C(F)(F)F)c1)c1csc(-c2csc3ccccc23)n1 | -11.5 | -7.9 | ·
O=C(NC1CC1)c1ccc2nc(Nc3cccnc3)sc2c1 | -3.1 | 3.4 | ·
CNS(=O)(=O)c1ccc(CCC(=O)O)cc1 | · | 6.7 | ·
CC(C)n1cnc2c(Nc3ccc4c(c3)OCO4)nc(Nc3cccc(N(C)C)c3)nc21 | 37.0* | 15.6 | >19.9
COc1cccc(CN(CCCN(C)C)C(=O)Nc2ccc(-c3cn[nH]c3)cc2OC)c1 | -8.0 | -9.7 | ·
CCN(CC)CCCC(C)Nc1c2ccc(Cl)cc2nc2ccc(OC)cc12 (stereo unspecified) | · | 3.5 | ·
FC(F)(F)c1ccc(Cn2cnc3c(Nc4ccc5c(c4)OCO5)nc(Nc4ccccc4)nc32)cc1 | 40.8* | -3.7 | >22
Nc1cc(-c2ccc(NC(=O)NCc3ccccc3)cc2)ccn1 | 14.6 | -1.4 | ·
